About 410 targets per protein were measured; listed, in parts, are those with the strongest signals and a random draw of the rest.
How the values were obtained:
Experiment in all cases: glycan array binding signal (z-score within array); higher = stronger binding
Conditions in all cases: glycan notation: IUPAC condensed, linker removed
[1] = biological target: Fuc(a1-2)Gal(b1-4)GlcNAc(b1-3)Gal(b1-4)GlcNAc(b1-3)Gal(b1-4)GlcNAc
How it was run: (§1)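 Arrays were curated from the Consortium for Functional Glycomics database, 3228 in total, and kept only where the protein sequence was available. Binding is expressed as a within-array Z-score. This score was averaged across arrays of the same protein sequence at different concentrations or buffers and across linkers, and negative values can be read as non-binding.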

[2] = biological target: Fuc(a1-3)[Gal(b1-4)]GlcNAc(b1-4)Gal(b1-4)[Fuc(a1-3)]GlcNAc(b1-4)Gal(b1-4)[Fuc(a1-3)]GlcNAc
How it was run: as §1

[3] = biological target: Gal(b1-4)GlcNAc(b1-3)[GlcNAc(b1-6)]Gal(b1-4)GlcNAc
How it was run: as §1

[4] = biological target: Gal3S(b1-3)GalNAc
How it was run: as §1

[5] = biological target: Gal3S4S(b1-4)GlcNAc
How it was run: as §1

[6] = biological target: Gal3S6S(b1-4)GlcNAc6S
How it was run: as §1

[7] = biological target: Gal6S(b1-4)Glc6S
How it was run: as §1

[8] = biological target: GalNAc(b1-3)Gal
How it was run: as §1

[9] = biological target: GlcNAc(a1-6)Gal(b1-4)GlcNAc
How it was run: as §1

[10] = biological target: GlcNAc(b1-2)Man(a1-3)[GlcNAc(b1-2)Man(a1-6)]Man(b1-4)GlcNAc(b1-4)GlcNAc
How it was run: as §1

[11] = biological target: GlcNAc(b1-3)Gal(b1-3)GalNAc
How it was run: as §1

[12] = biological target: GlcNAc(b1-4)GlcNAc(b1-4)GlcNAc(b1-4)GlcNAc(b1-4)GlcNAc
How it was run: as §1

[13] = biological target: GlcNAc(b1-4)GlcNAc(b1-4)GlcNAc(b1-4)GlcNAc(b1-4)GlcNAc(b1-4)GlcNAc
How it was run: as §1

[14] = biological target: Man(a1-2)Man(a1-3)Man
How it was run: as §1

[15] = biological target: Man(a1-3)[Man(a1-6)]Man(a1-6)[Man(a1-3)]Man(b1-4)GlcNAc(b1-4)GlcNAc
How it was run: as §1

[16] = biological target: Man(a1-6)Man
How it was run: as §1

[17] = biological target: Neu5Ac(a2-3)Gal(b1-4)Glc
How it was run: as §1

[18] = biological target: Neu5Ac(a2-3)Gal(b1-4)[Fuc(a1-3)]GlcNAc(b1-3)Gal
How it was run: as §1

[19] = biological target: Neu5Ac(a2-6)Gal(b1-4)GlcNAc(b1-2)Man(a1-3)[GlcNAc(b1-2)Man(b1-4)GlcNAc(b1-2)Man(a1-6)]Man(b1-4)GlcNAc(b1-4)GlcNAc
How it was run: as §1

[20] = biological target: Neu5Ac(a2-6)Gal(b1-4)GlcNAc(b1-2)Man(a1-3)[Neu5Ac(a2-6)Gal(b1-4)GlcNAc(b1-2)Man(a1-6)]Man(b1-4)GlcNAc(b1-4)GlcNAc
How it was run: as §1

[21] = biological target: Neu5Gc(a2-3)Gal(b1-4)GlcNAc
How it was run: as §1

[22] = biological target: Fuc(a1-2)Gal6S(b1-4)GlcNAc
How it was run: as §1

[23] = biological target: Fuc(a1-3)[Gal3S(b1-4)]Glc6S
How it was run: as §1

[24] = biological target: Fuc(a1-3)[Gal3S(b1-4)]GlcNAc6S
How it was run: as §1

[25] = biological target: Fuc(a1-3)[GalNAc(b1-4)]GlcNAc
How it was run: as §1

[26] = biological target: Gal(b1-4)GlcNAc(b1-3)[Gal(b1-4)GlcNAc(b1-6)]GalNAc
How it was run: as §1

[27] = biological target: Gal3S(b1-3)[Fuc(a1-4)]GlcNAc
How it was run: as §1

[28] = biological target: Gal3S(b1-4)Glc
How it was run: as §1

[29] = biological target: GlcNAc(b1-4)Gal(b1-4)GlcNAc
How it was run: as §1

[30] = biological target: Neu5Ac(a2-3)Gal(b1-4)[Fuc(a1-3)]GlcNAc6S
How it was run: as §1

[31] = biological target: Neu5Ac(a2-3)[GalNAc(b1-4)]Gal(b1-4)GlcNAc
How it was run: as §1

[32] = biological target: Neu5Ac(a2-6)Gal(b1-4)Glc
How it was run: as §1

[33] = biological target: Neu5Ac(a2-6)Gal(b1-4)GlcNAc(b1-3)Gal(b1-4)[Fuc(a1-3)]GlcNAc(b1-3)Gal(b1-4)[Fuc(a1-3)]GlcNAc
How it was run: as §1

[34] = biological target: Neu5Ac(a2-8)Neu5Ac(a2-8)Neu5Ac
How it was run: as §1

[35] = biological target: Neu5Ac(a2-8)Neu5Ac(a2-8)Neu5Ac(a2-3)[GalNAc(b1-4)]Gal(b1-4)Glc
How it was run: as §1

[36] = biological target: Neu5Ac(b2-6)GalNAc
How it was run: as §1

B1: MD-2 (Homo sapiens) (protein)
chain: MLPFLFFSTLFSSIFTEAQKQYWVCNSSDASISYTYCDKMQYPISINVNPCIELKGSKGLLHIFYIPRRDLKQLYFNLYITVNTMNLPKRKEVICRGSDDDYSFCRALKGETVNTTISFSFKGIKFSKGKYKCVVEAISGSPEEMLFCLEFVILHQPNSN
glycan array binding signal (z-score) [1]: 0.156
glycan array binding signal (z-score) [2]: -0.473
glycan array binding signal (z-score) [3]: -0.262
glycan array binding signal (z-score) [4]: -0.242
glycan array binding signal (z-score) [5]: 3.89
glycan array binding signal (z-score) [6]: 6.6
glycan array binding signal (z-score) [7]: 6.38
glycan array binding signal (z-score) [8]: -0.354
glycan array binding signal (z-score) [9]: -0.163
glycan array binding signal (z-score) [10]: -0.316
glycan array binding signal (z-score) [11]: -0.326
glycan array binding signal (z-score) [12]: 4.23
glycan array binding signal (z-score) [13]: 5.59
glycan array binding signal (z-score) [14]: -0.386
glycan array binding signal (z-score) [15]: 0.116
glycan array binding signal (z-score) [16]: 0.081
glycan array binding signal (z-score) [17]: -0.127
glycan array binding signal (z-score) [18]: -0.504
glycan array binding signal (z-score) [19]: -0.331
glycan array binding signal (z-score) [20]: -0.321
glycan array binding signal (z-score) [21]: -0.291

B2: L-Selectin (Mus musculus), P18337 (protein)
chain: MVFPWRCEGTYWGSRNILKLWVWTLLCCDFLIHHGTHCWTYHYSEKPMNWENARKFCKQNYTDLVAIQNKREIEYLENTLPKSPYYYWIGIRKIGKMWTWVGTNKTLTKEAENWGAGEPNNKKSKEDCVEIYIKRERDSGKWNDDACHKRKAALCYTASCQPGSCNGRGECVETINNHTCICDAGYYGPQCQYVVQCEPLEAPELGTMDCIHPLGNFSFQSKCAFNCSEGRELLGTAETQCGASGNWSSPEPICQVVQCEPLEAPELGTMDCIHPLGNFSFQSKCAFNCSEGRELLGTAETQCGASGNWSSPEPICQETNRSFSKIKEGDYNPLFIPVAVMVTAFSGLAFLIWLARRLKKGKKSQERMDDPY
glycan array binding signal (z-score) [1]: -0.485
glycan array binding signal (z-score) [22]: -0.072
glycan array binding signal (z-score) [23]: 3.99
glycan array binding signal (z-score) [24]: 4.9
glycan array binding signal (z-score) [25]: -0.454
glycan array binding signal (z-score) [26]: -0.393
glycan array binding signal (z-score) [27]: 3.61
glycan array binding signal (z-score) [28]: 0.558
glycan array binding signal (z-score) [6]: 4.38
glycan array binding signal (z-score) [8]: -0.436
glycan array binding signal (z-score) [29]: -0.044
glycan array binding signal (z-score) [30]: 8.82
glycan array binding signal (z-score) [31]: -0.282
glycan array binding signal (z-score) [32]: -0.214
glycan array binding signal (z-score) [33]: -0.252
glycan array binding signal (z-score) [34]: -0.493
glycan array binding signal (z-score) [35]: -0.235
glycan array binding signal (z-score) [36]: -0.495
